What all share (assay): DAPPL (digital affinity profiling via proximity ligation, sequencing); 10 mM Tris-HCl pH 7.5, 50 mM NaCl, 1 mM DTT, 4% glycerol, room temperature, 30 min; GST-TFs on glutathione beads, 16-mer random dsDNA library, 0.1% formaldehyde crosslink after washing; high values mean tight binding
Common to all, as to conditions: protein: recombinant; tags: N-terminal GST; dsDNA, one strand shown

Assay [1] deals with T1, ERF (Homo sapiens, UniProt P50548 1-548).
T1 sequence: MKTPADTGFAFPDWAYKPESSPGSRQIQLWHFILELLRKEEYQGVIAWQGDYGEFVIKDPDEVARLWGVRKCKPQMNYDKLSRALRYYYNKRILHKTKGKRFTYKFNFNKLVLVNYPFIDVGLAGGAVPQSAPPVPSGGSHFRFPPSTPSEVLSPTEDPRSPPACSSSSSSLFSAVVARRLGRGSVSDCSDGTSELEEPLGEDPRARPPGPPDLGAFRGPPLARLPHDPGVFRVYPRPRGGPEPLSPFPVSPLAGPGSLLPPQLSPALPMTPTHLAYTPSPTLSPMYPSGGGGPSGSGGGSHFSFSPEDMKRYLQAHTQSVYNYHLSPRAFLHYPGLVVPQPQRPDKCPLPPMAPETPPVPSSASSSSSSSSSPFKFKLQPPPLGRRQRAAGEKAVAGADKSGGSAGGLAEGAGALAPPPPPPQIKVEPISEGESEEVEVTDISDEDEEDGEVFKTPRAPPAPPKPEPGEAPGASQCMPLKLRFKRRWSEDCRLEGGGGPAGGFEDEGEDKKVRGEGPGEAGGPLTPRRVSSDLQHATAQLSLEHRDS
The procedure, abridged: (§1)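 Sequencing on an Illumina NextSeq500 followed washing, crosslinking with 0.1% formaldehyde, proximity ligation (BsaI/T4 ligase, 1 h, 37 °C) and PCR amplification of pools that had been incubated for 30 min at room temperature with 200 nmole of a random double-stranded 16-mer DNA library in Tris/NaCl/DTT/glycerol buffer. Each pool held DNA-barcoded human transcription factors, expressed in yeast as GST fusions and captured on glutathione beads, plus a tag-only sample. Binding signal is a hexamer's read frequency for a factor divided by its frequency in the tag-only sample.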

In assay [2] the target is T2, ETV3L (Homo sapiens, UniProt Q6ZN32 1-361).
T2 sequence: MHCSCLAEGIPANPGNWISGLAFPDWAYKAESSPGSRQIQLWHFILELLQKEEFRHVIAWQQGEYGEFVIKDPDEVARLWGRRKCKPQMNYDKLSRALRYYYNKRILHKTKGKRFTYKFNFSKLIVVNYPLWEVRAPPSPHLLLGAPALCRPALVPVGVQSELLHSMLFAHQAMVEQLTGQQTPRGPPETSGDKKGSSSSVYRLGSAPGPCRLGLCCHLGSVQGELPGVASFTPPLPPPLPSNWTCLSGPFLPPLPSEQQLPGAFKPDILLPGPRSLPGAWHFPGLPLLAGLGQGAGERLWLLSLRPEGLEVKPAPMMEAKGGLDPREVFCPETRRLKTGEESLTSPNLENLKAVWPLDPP
The procedure, abridged: as §1

For assay [3], the target named is T3, ETS2 (Homo sapiens, UniProt P15036 1-469).
T3 sequence: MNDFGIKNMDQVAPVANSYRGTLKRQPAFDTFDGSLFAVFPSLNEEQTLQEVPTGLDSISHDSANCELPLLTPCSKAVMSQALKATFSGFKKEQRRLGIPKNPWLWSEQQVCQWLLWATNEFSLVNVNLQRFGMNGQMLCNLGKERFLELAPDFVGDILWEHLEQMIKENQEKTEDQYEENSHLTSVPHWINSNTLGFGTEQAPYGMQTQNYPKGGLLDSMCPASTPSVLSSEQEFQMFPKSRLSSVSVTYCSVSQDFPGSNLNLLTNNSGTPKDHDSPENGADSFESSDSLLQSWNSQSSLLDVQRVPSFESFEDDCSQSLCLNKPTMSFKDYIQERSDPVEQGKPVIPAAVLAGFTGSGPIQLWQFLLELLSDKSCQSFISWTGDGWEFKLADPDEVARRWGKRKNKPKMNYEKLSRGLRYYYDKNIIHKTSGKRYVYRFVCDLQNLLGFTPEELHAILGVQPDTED
The procedure, abridged: as §1

Assay [4] addresses T4, SPDEF (Homo sapiens, UniProt O95238 1-335).
T4 sequence: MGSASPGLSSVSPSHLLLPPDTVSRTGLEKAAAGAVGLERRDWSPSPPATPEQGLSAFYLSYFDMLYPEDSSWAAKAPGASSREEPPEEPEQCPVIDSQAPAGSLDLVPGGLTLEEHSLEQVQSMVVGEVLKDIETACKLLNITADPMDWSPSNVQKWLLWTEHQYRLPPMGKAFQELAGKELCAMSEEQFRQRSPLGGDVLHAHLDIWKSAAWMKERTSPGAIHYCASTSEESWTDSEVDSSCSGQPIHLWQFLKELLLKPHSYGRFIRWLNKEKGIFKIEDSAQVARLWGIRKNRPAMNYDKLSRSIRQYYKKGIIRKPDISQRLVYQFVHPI
The procedure, abridged: as §1

Assay [5] deals with T5, ETV7 (Homo sapiens, UniProt Q9Y603 1-341).
T5 sequence: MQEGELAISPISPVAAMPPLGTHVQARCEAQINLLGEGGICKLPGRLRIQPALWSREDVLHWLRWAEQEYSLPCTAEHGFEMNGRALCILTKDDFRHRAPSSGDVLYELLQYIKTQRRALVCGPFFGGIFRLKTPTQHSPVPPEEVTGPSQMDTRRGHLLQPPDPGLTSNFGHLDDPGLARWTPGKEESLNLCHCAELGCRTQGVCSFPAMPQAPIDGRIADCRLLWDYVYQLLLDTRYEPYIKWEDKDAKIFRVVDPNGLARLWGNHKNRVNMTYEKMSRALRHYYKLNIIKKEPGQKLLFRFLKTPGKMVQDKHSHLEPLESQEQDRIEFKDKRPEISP
The method, boiled down:
as §1

The target in assay [6] is T6, ELF5 (Homo sapiens, UniProt Q9UKW6-2 1-255).
T6 sequence: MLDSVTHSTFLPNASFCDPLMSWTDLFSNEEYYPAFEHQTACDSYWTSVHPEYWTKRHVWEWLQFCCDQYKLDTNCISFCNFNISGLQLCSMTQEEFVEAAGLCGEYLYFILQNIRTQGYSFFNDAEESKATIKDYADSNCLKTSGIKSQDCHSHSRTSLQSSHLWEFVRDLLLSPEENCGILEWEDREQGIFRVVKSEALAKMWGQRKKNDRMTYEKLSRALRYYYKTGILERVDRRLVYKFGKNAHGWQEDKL
The procedure, abridged:
as §1

Assay [7] deals with T7, ETV3 (Homo sapiens, UniProt P41162-2 1-143).
T7 sequence: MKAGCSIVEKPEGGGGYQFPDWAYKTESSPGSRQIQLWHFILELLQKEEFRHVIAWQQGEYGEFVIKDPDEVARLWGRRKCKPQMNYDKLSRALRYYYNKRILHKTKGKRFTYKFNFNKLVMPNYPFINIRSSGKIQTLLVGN
The method, boiled down:
as §1

In assay [8] the target is ETV6 (Homo sapiens, UniProt P41212 1-452). The procedure, abridged:
as §1

Chain of ETV6 (P41212 whole entry): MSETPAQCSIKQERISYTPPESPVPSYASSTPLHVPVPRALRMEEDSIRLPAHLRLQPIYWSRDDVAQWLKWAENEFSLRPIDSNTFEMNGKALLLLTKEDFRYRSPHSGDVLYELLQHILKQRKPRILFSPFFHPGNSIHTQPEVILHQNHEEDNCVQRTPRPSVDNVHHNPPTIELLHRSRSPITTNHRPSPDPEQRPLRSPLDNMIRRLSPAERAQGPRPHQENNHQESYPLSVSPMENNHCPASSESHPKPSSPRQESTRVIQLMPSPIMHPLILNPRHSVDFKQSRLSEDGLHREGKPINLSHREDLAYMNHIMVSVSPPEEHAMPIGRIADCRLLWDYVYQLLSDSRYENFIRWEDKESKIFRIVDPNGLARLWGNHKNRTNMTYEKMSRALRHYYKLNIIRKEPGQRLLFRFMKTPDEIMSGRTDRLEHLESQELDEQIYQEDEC

As for TCTGAA, the binding signal in assay [1] is 1.27 fold enrichment (6-mer frequency, TF over GST control); in assay [2] it was 1.15 fold enrichment (6-mer frequency, TF over GST control); in assay [3], 1.27 fold enrichment (6-mer frequency, TF over GST control); in assay [4], 1.23 fold enrichment (6-mer frequency, TF over GST control); in assay [5], 1.07 fold enrichment (6-mer frequency, TF over GST control); in assay [6], 1.07 fold enrichment (6-mer frequency, TF over GST control). Besides, the binding signal in assay [7] was 1.09 fold enrichment (6-mer frequency, TF over GST control); in assay [8] it was 1.16 fold enrichment (6-mer frequency, TF over GST control).
Consider ATTTGC, for which the binding signal in assay [1] was 1.32 fold enrichment (6-mer frequency, TF over GST control); in assay [2], 1.26 fold enrichment (6-mer frequency, TF over GST control); in assay [3], 1.28 fold enrichment (6-mer frequency, TF over GST control); in assay [4], 1.27 fold enrichment (6-mer frequency, TF over GST control); in assay [5] it was 1.43 fold enrichment (6-mer frequency, TF over GST control); in assay [6], 1.25 fold enrichment (6-mer frequency, TF over GST control). The binding signal in assay [7] is 1.37 fold enrichment (6-mer frequency, TF over GST control); in assay [8], 1.27 fold enrichment (6-mer frequency, TF over GST control).
For the sequence AAGTCT, the binding signal is 1.25 fold enrichment (6-mer frequency, TF over GST control) in assay [1]; 1.14 fold enrichment (6-mer frequency, TF over GST control) in assay [2]; 1.21 fold enrichment (6-mer frequency, TF over GST control) in assay [3]; 1.13 fold enrichment (6-mer frequency, TF over GST control) in assay [4]; 1.15 fold enrichment (6-mer frequency, TF over GST control) in assay [5]; 1.23 fold enrichment (6-mer frequency, TF over GST control) in assay [6]. Besides, the binding signal in assay [7] was 1.21 fold enrichment (6-mer frequency, TF over GST control); in assay [8], 1.14 fold enrichment (6-mer frequency, TF over GST control).
As to AAGTTC, the binding signal is 1.31 fold enrichment (6-mer frequency, TF over GST control) in assay [1]; 1.5 fold enrichment (6-mer frequency, TF over GST control) in assay [2]; 1.55 fold enrichment (6-mer frequency, TF over GST control) in assay [3]; 1.54 fold enrichment (6-mer frequency, TF over GST control) in assay [4]; 1.4 fold enrichment (6-mer frequency, TF over GST control) in assay [5]; 1.57 fold enrichment (6-mer frequency, TF over GST control) in assay [6]. The binding signal in assay [7] was 1.48 fold enrichment (6-mer frequency, TF over GST control); in assay [8], 1.52 fold enrichment (6-mer frequency, TF over GST control).
With AATGCA, the binding signal in assay [1] is 1.3 fold enrichment (6-mer frequency, TF over GST control); in assay [2], 1.28 fold enrichment (6-mer frequency, TF over GST control); in assay [3] it was 1.28 fold enrichment (6-mer frequency, TF over GST control); in assay [4], 1.23 fold enrichment (6-mer frequency, TF over GST control); in assay [5], 1.3 fold enrichment (6-mer frequency, TF over GST control); in assay [6], 1.31 fold enrichment (6-mer frequency, TF over GST control). Moreover, the binding signal was 1.25 fold enrichment (6-mer frequency, TF over GST control) in assay [7] and 1.37 fold enrichment (6-mer frequency, TF over GST control) in assay [8].
As for AAATAC, the binding signal was 1.48 fold enrichment (6-mer frequency, TF over GST control) in assay [1]; 1.35 fold enrichment (6-mer frequency, TF over GST control) in assay [2]; 1.39 fold enrichment (6-mer frequency, TF over GST control) in assay [3]; 1.41 fold enrichment (6-mer frequency, TF over GST control) in assay [4]; 1.5 fold enrichment (6-mer frequency, TF over GST control) in assay [5]; 1.52 fold enrichment (6-mer frequency, TF over GST control) in assay [6]. For the same sequence, the binding signal in assay [7] is 1.39 fold enrichment (6-mer frequency, TF over GST control); in assay [8] it was 1.49 fold enrichment (6-mer frequency, TF over GST control).
Turning to TCCTAT, the binding signal in assay [1] is 1.56 fold enrichment (6-mer frequency, TF over GST control); in assay [2] it was 1.5 fold enrichment (6-mer frequency, TF over GST control); in assay [3], 1.65 fold enrichment (6-mer frequency, TF over GST control); in assay [4], 1.72 fold enrichment (6-mer frequency, TF over GST control); in assay [5], 1.53 fold enrichment (6-mer frequency, TF over GST control); in assay [6], 1.56 fold enrichment (6-mer frequency, TF over GST control). The binding signal in assay [7] was 1.64 fold enrichment (6-mer frequency, TF over GST control); in assay [8] it was 1.66 fold enrichment (6-mer frequency, TF over GST control).
TCGCCT: the binding signal in assay [1] was 1.27 fold enrichment (6-mer frequency, TF over GST control); in assay [2], 1.23 fold enrichment (6-mer frequency, TF over GST control); in assay [3] it was 1.24 fold enrichment (6-mer frequency, TF over GST control); in assay [4] it was 1.13 fold enrichment (6-mer frequency, TF over GST control); in assay [5], 1.15 fold enrichment (6-mer frequency, TF over GST control); in assay [6] it was 1.33 fold enrichment (6-mer frequency, TF over GST control). The binding signal is 1.22 fold enrichment (6-mer frequency, TF over GST control) in assay [7] and 1.32 fold enrichment (6-mer frequency, TF over GST control) in assay [8].
